The supplement of paper PMC9942566
± gives the standard deviation of the averaged measurements.

system: Serratia marcescens K904 PosmB-luxCDABE reporter (pMQ747); assay: PosmB-lux reporter fold induction (RLU/OD600 relative to no-compound control), highest over Biolog concentrations; higher = stronger Rcs reporter activation; conditions: wild type K904; 4 h
Experimental: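 Serratia marcescens K904 (wild type) or its isogenic ΔrcsB mutant, carrying the Rcs-dependent PosmB-luxCDABE reporter plasmid pMQ747, was grown in LB at OD600 0.1 in Biolog Phenotype MicroArray plates PM11-20 for 4 h at 30-32°C. Each compound is present at 3-4 proprietary concentrations (not stated); per the Fig. S1 legend the value given is the highest fold over those wells. Three independent trials.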

SMILES	PosmB-lux reporter fold induction
CCn1nc(C(=O)O)c(=O)c2cc3c(cc21)OCO3 [cinoxacin] (Biolog plate: PM16, well positions: D9-12)	2.46 ± 0.85
O=C1OC(CN2CCOCC2)CN1/N=C/c1ccc([N+](=O)[O-])o1 (stereo not given) [Furaltadone] (Biolog plate: PM14, well positions: A5-8)	1.52 ± 0.2
O=C(O)c1cn(C2CC2)c2cc(N3CCNCC3)c(F)cc2c1=O [ciprofloxacin] (Biolog plate: PM20, well positions: D5-8)	1.63 ± 0.41
CO[C@@]1(NC(=O)C(C(=O)O)c2ccc(O)cc2)C(=O)N2C(C(=O)O)=C(CSc3nnnn3C)CO[C@@H]21 (stereo not given in full) [Moxalactam] (Biolog plate: PM13, well positions: H5-8)	1.69 ± 0.24
CC1(C)S[C@@H]2[C@H](NC(=O)COc3ccccc3)C(=O)N2[C@H]1C(=O)O.CN(C)[C@@H]1C(O)=C(C(=O)NCN2CCN(CCO)CC2)C(=O)[C@@]2(O)C(O)=C3C(=O)c4c(O)cccc4[C@@](C)(O)[C@H]3C[C@@H]12 [Penimepicycline] (Biolog plate: PM12, well positions: B5-8)	3.22 ± 1.1
COc1cc(Cc2cnc(N)nc2N)cc(OC)c1OC [trimethoprim] (Biolog plate: PM16, well positions: B9-12)	1.93 ± 0.91
OCC(O)CS (stereo not given) [thioglycerol] (Biolog plate: PM19, well positions: H5-8)	1.22 ± 0.31
[Na+].[O]=[V](=[O])[O-] [Sodium metavanadate] (Biolog plate: PM14, well positions: F9-12)	3.94 ± 1.2
c1ccc(-c2ccccn2)nc1 [2,2'-Dipyridyl] (Biolog plate: PM13, well positions: B5-8)	1.97 ± 0.26
Nc1ccc(S(=O)(=O)Nc2ccc(Cl)nn2)cc1 [sulfachloro-pyridazine] (Biolog plate: PM17, well positions: C5-8)	1.46 ± 0.31
CO[C@@]1(NC(=O)Cc2cccs2)C(=O)N2C(C(=O)O)=C(COC(N)=O)CS[C@@H]21 [Cefoxitin] (Biolog plate: PM14, well positions: E1-4)	4.05 ± 0.85
CC1(C)S[C@@H]2[C@H](NC(=O)[C@H](N)c3ccccc3)C(=O)N2[C@H]1C(=O)O [Ampicillin] (Biolog plate: PM13, well positions: A2-4)	1.39 ± 0.02
O=C1CN(/N=C/c2ccc([N+](=O)[O-])o2)C(=O)N1 [Nitrofurantoin] (Biolog plate: PM14, well positions: E5-8)	2.33 ± 0.28
[Cl][Fe]([Cl])[Cl] [ferric chloride] (Biolog plate: PM16, well positions: G5-8)	0.898 ± 0.3
O=C(N[C@H](CO)[C@H](O)c1ccc([N+](=O)[O-])cc1)C(Cl)Cl [Chloramphenicol] (Biolog plate: PM11, well positions: F1-4)	1.4 ± 0.62
CN[C@@H]1[C@@H](O)[C@@H](O[C@@H]2[C@@H](O)[C@H](O[C@H]3OC(CN)=CC[C@H]3N)[C@@H](N)C[C@H]2N)OC[C@]1(C)O [Sisomicin] (Biolog plate: PM12, well positions: D1-4)	1.55 ± 0.14
CN(C)[C@@H]1C(O)=C(C(N)=O)C(=O)[C@@]2(O)C(O)=C3C(=O)c4c(O)ccc(Cl)c4[C@@H](O)[C@H]3C[C@@H]12 [Demeclocycline] (Biolog plate: PM11, well positions: D5-8)	1.53 ± 0.45
Cn1nnnc1SCC1=C(C(=O)O)N2C(=O)[C@@H](NC(=O)[C@H](OC=O)c3ccccc3)[C@H]2SC1 [cefamandole nafate] (Biolog plate: PM17, well positions: G5-8)	1.96 ± 0.53
S=c1nc[nH]c2nc[nH]c12 [6-Mercapto-purine] (Biolog plate: PM13, well positions: C1-4)	1.6 ± 0.2
COc1ccc(CO)cc1OC [3,4-Dimethoxy-benzyl alcohol] (Biolog plate: PM15, well positions: F1-4)	2.75 ± 1.1

SMILES	PosmB-lux reporter fold induction
CC(Oc1ccccc1)C(=O)N[C@@H]1C(=O)N2[C@@H]1SC(C)(C)[C@@H]2C(=O)O (stereo not given in full) [phenethicillin] (Biolog plate: PM19, well positions: F1-4)	86 ± 19
CO[C@H]1/C=C/O[C@@]2(C)Oc3c(C)c(O)c4c(O)c(c(/C=N/N5CCN(C)CC5)c(O)c4c3C2=O)NC(=O)/C(C)=C\C=C\[C@H](C)[C@H](O)[C@@H](C)[C@@H](O)[C@@H](C)[C@H](OC(C)=O)[C@@H]1C [Rifampicin] (Biolog plate: PM12, well positions: H5-8)	4.01 ± 0.98
Cc1nnc(SCC2=C(C(=O)O)N3C(=O)[C@@H](NC(=O)Cn4cnnn4)[C@H]3SC2)s1 [Cefazolin] (Biolog plate: PM11, well positions: E1-4)	1.18 ± 0.073
O=C(O)c1cc(O)c(O)c(O)c1 [gallic acid] (Biolog plate: PM19, well positions: A5-8)	1.46 ± 0.28
Cc1cc(O)cc(C)c1Cl [chloroxylenol] (Biolog plate: PM16, well positions: H5-8)	2.08 ± 0.6
CCn1cc(C(=O)O)c(=O)c2cc(F)c(N3CCNC(C)C3)c(F)c21 (stereo not given) [Lomefloxacin] (Biolog plate: PM11, well positions: B9-12)	1.5 ± 0.2
CCn1cc(C(=O)O)c(=O)c2cc(F)c(N3CCNCC3)cc21 [norfloxacin] (Biolog plate: PM16, well positions: B1-4)	1.02 ± 0.2
Cc1cc(C)nc(NS(=O)(=O)c2ccc(N)cc2)n1 [Sulfamethazine] (Biolog plate: PM12, well positions: D5-8)	3.6 ± 0.65
CC(=O)O[C@H]1C[C@@]2(C)[C@@H](C[C@@H](O)[C@H]3[C@@]4(C)CC[C@@H](O)[C@@H](C)[C@@H]4CC[C@@]32C)/C1=C(\CCC=C(C)C)C(=O)O [Fusidic acid] (Biolog plate: PM15, well positions: C5-8)	1.01 ± 0.48
CC(C(=O)O)c1cccc(C(=O)c2ccccc2)c1 (stereo not given) [ketoprofen (an NSAID)] (Biolog plate: PM18, well positions: A2-4)	1.95 ± 0.79
CN(C)c1ccc(C(=C2C=CC(=[N+](C)C)C=C2)c2ccc(N(C)C)cc2)cc1 [crystal violet] (Biolog plate: PM20, well positions: E1-4)	0.912 ± 0.13
O.O=S(=O)([O-])[O-].O=S(=O)([O-])[O-].O=S(=O)([O-])[O-].[Al+3].[Al+3] [aluminum sulfate] (Biolog plate: PM16, well positions: F9-12)	1.33 ± 0.3
NC(CO)C(=O)NO (racemic) [D,L-Serine hydroxamate] (Biolog plate: PM12, well positions: C9-12)	3.63 ± 0.5
Cn1c(=O)c2c(ncn2C)n(C)c1=O [caffeine] (Biolog plate: PM17, well positions: H5-8)	1.68 ± 0.37
O=C1C=C(O)C(=O)c2ccccc21 [lawsone] (Biolog plate: PM19, well positions: E9-12)	1.63 ± 0.34
CS(=O)(=O)c1ccc([C@@H](O)[C@@H](CO)NC(=O)C(Cl)Cl)cc1 [thiamphenicol] (Biolog plate: PM18, well positions: A9-12)	0.659 ± 0.017
Cn1cnc([N+](=O)[O-])c1Sc1ncnc2[nH]cnc12 [azathioprine] (Biolog plate: PM18, well positions: B9-12)	0.797 ± 0.12
CCn1cc(C(=O)O)c(=O)c2ccc(C)nc21 [Nalidixic Acid] (Biolog plate: PM11, well positions: E9-12)	3.44 ± 0.51
CN[C@@H]1[C@H](O[C@H]2[C@H](O[C@H]3[C@H](O)[C@@H](O)[C@H](NC(=N)N)[C@@H](O)[C@@H]3NC(=N)N)O[C@@H](C)[C@]2(O)CO)O[C@@H](CO)[C@H](O)[C@H]1O [dihydro-streptomycin] (Biolog plate: PM19, well positions: G5-8)	1.47 ± 0.16
O=C([O-])c1ccccc1O.[Na+] [sodium salicylate (NSAID)] (Biolog plate: PM17, well positions: B1-4)	5.52 ± 2
